Experimental data taken from PubChem BioAssay AID720506 (National Center for Advancing Translational Sciences (NCATS), 2013).
Among all 2,300 compounds or so, about 95 (4%) were called active. Another 17% or so got no clear call; they are omitted. The call rests on the fitted dose curve; in most records, active means well fitted activation curve with a large enough effect; inconclusive means small, poorly fitted or top-dose-only effect; inactive means flat fitted curve, though single readings scatter. The sample as a whole holds a higher share of actives than the screen did.

The molecules below were run against D(3) dopamine receptor (Homo sapiens) (UniProt P35462) (assay: qHTS of D3 Dopamine Receptor Agonist: D3 Dopamine Receptor B-arrestin Agonist Confirmatory Assay). Conditions: DiscoveRx D3 beta-arrestin cells, luminescence, 90 min; series mostly up to 76.9 µM; activation: at the top concentration.
Text: D3 DARs represent a very important target for the treatment of several neuropsychiatric disorders. Indeed, one of the most promising therapeutic applications for the D3 DAR is in the area of addiction and related disorders. […] These findings have been observed with a number of addictive substances including cocaine, amphetamine, nicotine, and alcohol. […] Increased D3 DAR activity can thus lead to neuroprotective and neurorestorative actions in the CNS. […] This assay is used to confirm the activity of the identified D3 dopamine receptor agonist. Activation is the desired outcome for this assay. NIH Molecular Libraries Probe Production Centers Network [MLPCN] NIH Chemical Genomics Center [NCGC] MLPCN Grant: NS064831 Assay Submitter (PI): David Sibley
Freshly passaged DiscoveRx D3 cells are plated in 1536 well white, solid bottom plates at a density of 1500 cells/well in 3microl of complete media. After an overnight incubation at 37 degrees C in 5% CO2, cells are loaded with 23nl of test compound from the compound library (as well as dopamine controls) using a 1536 pintool and incubated at 37 degrees C for 90 minutes. Two microliters of DiscoveRx reagent is then added to all cells, and they are incubated for an additional 30 - 60 minutes at room temperature. Following incubation, luminescence is measured on a ViewLux CCD-based luminometer reader using a 20 sec exposure time.
Further: nearly all actives have a fitted effect of over 70% in size.
Potency means the concentration at half of the fitted maximal effect.
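Wherever activation is given: 100% = dopamine control response.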

D(3) dopamine receptor (Homo sapiens), sequence (P35462 whole entry, looked up): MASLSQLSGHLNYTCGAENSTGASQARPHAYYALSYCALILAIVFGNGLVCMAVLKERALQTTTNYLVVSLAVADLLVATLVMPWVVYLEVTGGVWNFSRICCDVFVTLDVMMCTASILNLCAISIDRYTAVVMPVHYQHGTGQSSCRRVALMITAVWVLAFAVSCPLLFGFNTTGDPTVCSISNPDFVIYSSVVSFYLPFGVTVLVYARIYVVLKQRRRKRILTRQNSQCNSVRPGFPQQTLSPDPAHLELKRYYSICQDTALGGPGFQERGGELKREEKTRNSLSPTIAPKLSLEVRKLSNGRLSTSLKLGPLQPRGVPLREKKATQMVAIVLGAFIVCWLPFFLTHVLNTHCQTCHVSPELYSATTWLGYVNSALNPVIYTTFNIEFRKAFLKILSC

activation, inactive:
COc1cc(OC)c(-n2cc(-c3ccc(Cl)cc3)[nH]c2=O)cc1Cl -14%, CCC(=O)c1ccc(OCC(=O)Nc2ccc(N3CCCCC3)cc2)cc1 -2.57%, CC(C)CCN1CCN(Cc2cn[nH]c2C2CCCCC2)CC1CCO (stereo unspecified) -8.42%, O=C(c1c(F)cccc1F)N1CCN(S(=O)(=O)c2ccc3c(c2)OCCO3)CC1 0.221%, Cc1cc(C(=O)NNC(=O)c2ccccc2O)c(C)o1 -3.17%, CC(C)c1ccc2c(c1)c(SC(C)(C)C)c(CC(C)(C)C(=O)O)n2Cc1ccc(Cl)cc1 29%, O=C(COc1coc(CN2CCN(c3ccccc3)CC2)cc1=O)Nc1ccccc1F 15.3%, O=C(CSC1CC(=O)N(CCc2ccccc2)C1=O)Nc1ccc(Cl)cc1 (stereo unspecified) -1.08%, CCC(=O)Nc1ccc(C(=O)N2CCN(C(=O)c3ccco3)CC2)cc1 -6.56%, CCC(CC)NC(=O)/C=C/c1cccc([N+](=O)[O-])c1 0.387%, Cc1cccc(C)c1NC(=O)CNC(=O)c1ccc2c(c1)OCCO2 -4.56%, O=C(c1ccccc1)c1ccc(OCC(O)CN2CCCC2)cc1 (stereo unspecified) 1.27%, COc1ccc(S(=O)(=O)N2CCSCC2)cc1 -5.06%, CN(CCO)S(=O)(=O)c1ccc2c(c1)C(=O)c1cc(S(=O)(=O)N(C)CCO)ccc1-2 19.8%, CC(OC(=O)/C=C/c1ccccc1)C(=O)NC1CCCCC1C (stereo unspecified) -7.01%, C/C(=N\NC(=S)NC1CCCCC1)c1ccc(C)o1 -16.5%, CCn1c(=O)n(CC)c2cc(N3CCCC3)c(NC(=O)c3ccccc3Br)cc21 -1.66%, O=c1cc(CCl)nc2scc(-c3ccccc3)n12 -6.56%, O=C1CC[C@H](O)CCN1[C@H](CSc1ccc(Br)cc1)Cc1ccccc1 -4.53%, O=C1c2cccc3cccc(c23)N1CN1CCN(c2ccccn2)CC1 16.7%, Cc1c(C(=O)Nc2cccc(-c3nnc4n3CCCCC4)c2)oc2ccccc12 -0.331%, OC(COCc1ccco1)CN1CCN(c2ccccc2)CC1 (stereo unspecified) -3.53%, O=C(NCCCN1CCN(c2ccccc2F)CC1)C1CCC(=O)N1C1CCCCC1 (stereo unspecified) 3.35%, O=C(CCN1CCN(C/C=C/c2ccccc2)CC1)Nc1ccccc1Cl 20%, CNCC(O)c1ccc(O)c(O)c1 (stereo unspecified) -1.74%, COc1ccc(NC(C)=O)cc1NC(=O)CN1CCN(c2ccccn2)CC1 15.7%

Potency, active:
Cc1c(CC(=O)N2CCN(C(=O)C3COc4ccccc4O3)CC2)c(=O)oc2c(O)c(O)ccc12 (stereo unspecified) 28.2 µM, O=C(CNCc1cccs1)Nc1cc(S(=O)(=O)N2CCCC2)ccc1Cl 17.8 µM, COc1cccc(OC)c1OCCN1CCN(C(=O)c2ccco2)CC1 0.631 µM, CC(C)(C)C(=O)OCc1nc(-c2ccc(O)c(O)c2)cs1 11.2 µM, OC(COc1cccc2ccccc12)CN1CCN(c2ccccn2)CC1 (stereo unspecified) 8.91 µM
